{"source": "ChEMBL document CHEMBL4649991", "key": {"[1]": {"target": "Bromodomain-containing protein 4 (Homo sapiens) (UniProt O60885)", "settings": "Compound concentration 10.0 uM, Protein concentration 2.0 uM"}, "[2]": {"target": "T1, Transcription intermediary factor 1-alpha (Homo sapiens) (UniProt O15164)", "T1 sequence (whole entry)": "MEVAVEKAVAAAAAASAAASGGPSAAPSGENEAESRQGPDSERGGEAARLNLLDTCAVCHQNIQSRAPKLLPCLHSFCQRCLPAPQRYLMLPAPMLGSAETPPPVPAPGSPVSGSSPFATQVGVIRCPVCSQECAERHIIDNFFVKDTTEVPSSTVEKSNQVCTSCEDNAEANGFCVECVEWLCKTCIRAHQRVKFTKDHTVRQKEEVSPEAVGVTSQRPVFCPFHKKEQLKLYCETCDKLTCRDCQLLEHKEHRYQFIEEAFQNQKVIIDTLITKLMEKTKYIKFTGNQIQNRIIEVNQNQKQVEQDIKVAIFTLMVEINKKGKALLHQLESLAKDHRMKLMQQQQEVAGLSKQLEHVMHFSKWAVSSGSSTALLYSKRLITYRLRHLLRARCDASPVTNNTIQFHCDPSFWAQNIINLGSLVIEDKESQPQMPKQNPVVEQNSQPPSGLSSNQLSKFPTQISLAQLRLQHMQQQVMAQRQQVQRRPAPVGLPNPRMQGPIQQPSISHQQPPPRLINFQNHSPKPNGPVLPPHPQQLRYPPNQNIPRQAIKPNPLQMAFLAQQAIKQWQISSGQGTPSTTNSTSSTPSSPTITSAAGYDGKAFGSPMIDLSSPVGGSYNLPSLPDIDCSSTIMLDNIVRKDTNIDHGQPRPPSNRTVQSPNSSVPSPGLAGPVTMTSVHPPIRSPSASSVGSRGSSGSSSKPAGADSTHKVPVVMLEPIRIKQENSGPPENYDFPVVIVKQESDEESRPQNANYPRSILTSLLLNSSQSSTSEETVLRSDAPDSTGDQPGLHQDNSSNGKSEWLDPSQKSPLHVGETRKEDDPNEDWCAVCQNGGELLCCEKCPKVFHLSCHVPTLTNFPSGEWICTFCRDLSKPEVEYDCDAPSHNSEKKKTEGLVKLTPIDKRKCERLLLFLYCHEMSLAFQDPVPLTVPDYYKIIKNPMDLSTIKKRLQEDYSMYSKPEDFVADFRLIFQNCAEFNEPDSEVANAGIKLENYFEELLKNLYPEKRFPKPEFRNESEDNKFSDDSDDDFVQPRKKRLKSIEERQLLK", "settings": "Compound concentration 10.0 uM, Protein concentration 2.0 uM"}}, "note": "“And” between values parts separate entries of the source, which are not always exact repeats. Identical values can stand only once.", "data": [{"smiles": "Cc1cc(=O)n(C)c2cc(N3C(=O)CC[C@@H](NS(=O)(=O)CC(C)C)[C@@H]3c3ccc(Cl)cc3)ccc12", "values": [{"measurement": "ΔTm", "setting": "[1]", "result": "-0.29 °C and 0.14 °C"}, {"measurement": "ΔTm", "setting": "[2]", "result": 0.23, "unit": "°C"}]}]}
